{"source": "PubChem BioAssay (EPA / NIEHS)", "note": "Activity calls are given as the source filed them. Rule for the calls: active = hit-call score of the fitted dose curve at least 0.9, where 1 is the maximum; inactive = score below 0.9."}
{"target": "Transcription factor E2F1 (Homo sapiens) (UniProt Q01094)", "sequence (Q01094 whole entry, looked up)": "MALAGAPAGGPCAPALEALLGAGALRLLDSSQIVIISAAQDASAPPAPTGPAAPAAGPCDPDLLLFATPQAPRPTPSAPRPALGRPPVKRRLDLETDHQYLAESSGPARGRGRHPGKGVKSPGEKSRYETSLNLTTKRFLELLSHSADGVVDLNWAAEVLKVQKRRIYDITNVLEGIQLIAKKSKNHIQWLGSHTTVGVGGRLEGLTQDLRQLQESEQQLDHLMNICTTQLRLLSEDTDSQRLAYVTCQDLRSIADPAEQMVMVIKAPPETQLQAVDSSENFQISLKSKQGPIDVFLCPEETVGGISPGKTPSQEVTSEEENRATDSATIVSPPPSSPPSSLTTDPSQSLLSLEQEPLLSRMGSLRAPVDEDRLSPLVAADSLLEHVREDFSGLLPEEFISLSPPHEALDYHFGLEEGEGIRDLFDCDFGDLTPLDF", "experiment": "ATG_E2F_CIS: Attagene CIS-FACTORIAL HepG2 Assay for human E2F Transcription Factor 1 (AID 2282935)", "conditions": "HepG2 Attagene cis-reporter, E2F reporter RNA transcripts; actives raise or lower the signal", "method": "ATG_CIS is a cell-based, multiplexed-readout assay that uses HepG2, a human liver cell line, with measurements taken at 24 hours after chemical dosing in a 24-well plate.ATG_E2F_CIS is one of 52 assay component(s) measured or calculated from the ATG_CIS assay. It is designed to make measurements of mRNA induction, a form of inducible reporter, as detected with fluorescence intensity signals by Reverse transcription polymerase chain reaction (RT-PCR) and Capillary electrophoresis technology.Data from the assay component ATG_E2F_CIS was analyzed into 1 assay endpoint. This assay endpoint, ATG_E2F_CIS, was analyzed with bidirectional fitting relative to DMSO as the negative control and baseline of activity. Using a type of inducible reporter, measures of mRNA for gain or loss-of-signal activity can be used to understand the reporter gene at the transcription factor-level as they relate to the gene E2F1. Furthermore, this assay endpoint can be referred to as a primary readout, because this assay has produced multiple assay endpoints where this one serves a reporter gene function. To generalize the intended target to other relatable targets, this assay endpoint is annotated to the dna binding intended target family, where the subfamily is E2F transcription factor.\nHuman liver HepG2 cells are transiently transfected with multiple reporter transcription units (MRTUs) in 6-well plates using FuGene 6 reagent (Roche; 3 ml FuGene/1 mg DNA). The MRTU constructs are regulated by a cis-regulating element (promoter). […] A major difference between the CIS and TRANS system is that in CIS activities of endogenous TFs are measured, whereas the TRANS assay evaluates changes in activities of exogenous, chimeric NR-Gal4 proteins. […] At the end of 24 hour incubation, total RNA was isolated using TriZol reagent (Invitrogen). The isolated RNA is then reverse-transcribed using oligo(dT) primer and Mo-MLV reverse transcriptase (Invitrogen) with DNAse I (Ambion) treatment for 30 min. The one-tenth of the produced cDNA was amplified by PCR using Taq DNA polymerase (Invitrogen) and two reporter sequence-specific primers. The PCR products were fluorescently labeled by primer extension with 6-arboxyfluorescein (6-FAM) 5'-labeled reporter sequence-specific primer (2 min at 95 C, 20 s at 68 C and 10 min at 72 C) and these products were digested with 5U of HpaI (New England Biolabs) for 2h at 37 C. The fragments were purified using Qiaquick PCR columns (Qiagen), analyzed on an ABI 3130xL genetic analyzer (Applied Biosystems) with peak positions identified by using a set of X-rhodamine (ROX)-labeled MapMarker1000 molecular weight standards (BioVentures). The raw capillary electrophoresis data was processed using Attagraph software (Attagene)."}
{"smiles": "C=CCOC(=O)C(C)(C)OC(=O)c1cc(-n2c(=O)cc(C(F)(F)F)n(C)c2=O)ccc1Cl", "outcome": "inactive"}
{"smiles": "CCNP(=S)(OC)O/C(C)=C/C(=O)OC(C)C", "note": "(stereo not given)", "outcome": "inactive"}
{"smiles": "COC(=O)NC(=S)Nc1ccccc1NC(=S)NC(=O)OC", "outcome": "inactive"}
{"smiles": "COCC(C)N(C(=O)CCl)c1c(C)csc1C", "note": "(stereo not given)", "outcome": "inactive"}
{"smiles": "CCOP(=O)(OCC)Oc1nc(Cl)c(Cl)cc1Cl", "outcome": "inactive"}
{"smiles": "CC(C)N1C(=O)c2ccccc2NS1(=O)=O", "outcome": "inactive"}
{"smiles": "Cc1cc(C)nc(Nc2ccccc2)n1", "outcome": "inactive"}
{"smiles": "Cc1ccc(N=CN(C)C=Nc2ccc(C)cc2C)c(C)c1", "outcome": "inactive"}
{"smiles": "CC1(C)C(C(=O)OC(C#N)c2cccc(Oc3ccccc3)c2)C1(C)C", "note": "(stereo not given)", "outcome": "inactive"}
{"smiles": "COC(=O)N(C(=O)N1CO[C@@]2(C(=O)OC)Cc3cc(Cl)ccc3C2=N1)c1ccc(OC(F)(F)F)cc1", "outcome": "inactive"}
{"smiles": "O=c1n(Cl)c(=O)n(Cl)c(=O)n1Cl", "outcome": "inactive"}
{"smiles": "CCCN(CC)CC1COC2(CCC(C(C)(C)C)CC2)O1", "note": "(stereo not given)", "outcome": "inactive"}
{"smiles": "CCSC(=O)N1CCCCCC1", "outcome": "inactive"}
{"smiles": "Nc1c(Cl)c(F)nc(OCC(=O)O)c1Cl", "outcome": "inactive"}
{"smiles": "CNC(=O)N(C)c1nnc(C(C)(C)C)s1", "outcome": "inactive"}
{"smiles": "CCCC(=NOCC)C1=C(O)CC(CC(C)SCC)CC1=O", "note": "(stereo not given)", "outcome": "inactive"}
{"smiles": "CC1(C)CCC(=Cc2ccc(Cl)cc2)C1(O)Cn1cncn1", "note": "(stereo not given)", "outcome": "inactive"}
{"smiles": "Clc1nc(Cl)nc(Nc2ccccc2Cl)n1", "outcome": "inactive"}
{"smiles": "Clc1cccc(C(Cl)(Cl)Cl)n1", "outcome": "inactive"}
{"smiles": "CCOc1nc(F)cc2nc(S(=O)(=O)Nc3c(Cl)cccc3Cl)nn12", "outcome": "inactive"}
{"smiles": "CS(=O)(=O)c1ccc(C(=O)C2C(=O)CCCC2=O)c([N+](=O)[O-])c1", "outcome": "inactive"}
{"smiles": "Cc1nc(N(C)C)nc(OC(=O)N(C)C)c1C", "outcome": "inactive"}
{"smiles": "CCOc1nc(C(Cl)(Cl)Cl)ns1", "outcome": "inactive"}
{"smiles": "CCOP(=S)(OCC)Oc1nc(Cl)n(C(C)C)n1", "outcome": "inactive"}
{"smiles": "CCOc1cc(C(C)(C)C)ccc1C1COC(c2c(F)cccc2F)=N1", "note": "(stereo not given)", "outcome": "inactive"}
{"smiles": "O=C(Nc1ccccc1-c1ccc(Cl)cc1)c1cccnc1Cl", "outcome": "inactive"}
{"smiles": "C=C(C)CN(CC)c1c([N+](=O)[O-])cc(C(F)(F)F)cc1[N+](=O)[O-]", "outcome": "inactive"}
{"smiles": "COc1cc(Cl)c(OC)cc1Cl", "outcome": "inactive"}
{"smiles": "COC(=O)c1c(C(F)F)nc(C(F)(F)F)c(C2=NCCS2)c1CC(C)C", "outcome": "inactive"}
{"smiles": "CCN(CC)C(=O)C(C)Oc1cccc2ccccc12", "note": "(stereo not given)", "outcome": "inactive"}
{"smiles": "CC(C)C1(C)N=C(c2ncccc2C(=O)O)NC1=O", "note": "(stereo not given)", "outcome": "inactive"}
{"smiles": "CCOC(=O)C(C)OC(=O)c1cc(Oc2ccc(C(F)(F)F)cc2Cl)ccc1[N+](=O)[O-]", "note": "(stereo not given)", "outcome": "inactive"}
{"smiles": "N#CN=C1SCCN1Cc1ccc(Cl)nc1", "outcome": "inactive"}
{"smiles": "COCc1cnc(C2=NC(C)(C(C)C)C(=O)N2)c(C(=O)O)c1", "note": "(stereo not given)", "outcome": "inactive"}
{"smiles": "CCCCOCN(C(=O)CCl)c1c(CC)cccc1CC", "outcome": "inactive"}
{"smiles": "CCC(C)n1c(=O)[nH]c(C)c(Br)c1=O", "note": "(stereo not given)", "outcome": "inactive"}
{"smiles": "COC(=O)NS(=O)(=O)c1ccc(N)cc1", "outcome": "inactive"}
{"smiles": "Cn1c(-c2ccccc2)cc(-c2ccccc2)[n+]1C", "outcome": "inactive"}
{"smiles": "N#Cc1c[nH]cc1-c1cccc2c1OC(F)(F)O2", "outcome": "inactive"}
{"smiles": "Nc1cnn(-c2ccccc2)c(=O)c1Cl", "outcome": "inactive"}
